Test systems include NCI-H23 lung; NCI-H460 lung; 786-0 renal; DU-145 prostate; MDA-MB-231 breast; SF-268 CNS; SF-539 CNS; M14 melanoma; SNB-75 CNS; PC-3 prostate; UACC-62 melanoma; SK-MEL-28 melanoma; ACHN renal; OVCAR-5 ovarian; OVCAR-3 ovarian; NCI/ADR-RES ovarian; SW-620 colon; MCF7 breast; HCT-116 colon; KM12 colon.
Assay in all cases: NCI-60 one-dose screen, 48 h (100 = growth as untreated, 0 = no growth, -100 = all killed)
Settings in all cases: 10 µM unless noted

SMILES strings stand for the structures. About 83,000 compounds went through this panel and 20% of them were active in at least one assay; those are over-represented in the sample as a whole.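 Treatment: one concentration, 48 hours, 96-well format. Scoring: percent growth, with anything below 10 considered active.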 Unmarked numbers belong to inactive results. Calls of active or inactive are those of the source.

For the molecule `CC(/C=N/N=C(N)N)=N\N=C(N)N`, the growth in the test with NCI-H23 lung is 68.9%; in the test on NCI-H460 lung, 82.7%; in the test with 786-0 renal it was 55.6%; with DU-145 prostate, 65.5%; in the test with MDA-MB-231 breast it was 80.2%; in the test on SF-268 CNS, 50.3%. The growth is 51.9% in the test with SF-539 CNS; 80.3% with M14 melanoma; 63.7% with SNB-75 CNS; 101% in the test with PC-3 prostate; 86.7% in the test on UACC-62 melanoma; 87.1% in the test with SK-MEL-28 melanoma. The growth was 80.9% with ACHN renal; 82.1% in the test on OVCAR-5 ovarian; 57.7% in the test with OVCAR-3 ovarian; 24.9% in the test on NCI/ADR-RES ovarian; 70.6% in the test with SW-620 colon; 76.8% in the test with MCF7 breast. The growth in the test on HCT-116 colon was 49%; in the test on KM12 colon, 40.9%.

Consider `CCCCCCCC(=O)OCC/C=C/C1OC1C1OC(=O)/C=C\C=C\c2nc(oc2C)/C=C(/C)CCC2OC2C1OC(=O)NC(C)=O` (centres undefined), for which the growth in the test on NCI-H23 lung was -59.1% (active); in the test with NCI-H460 lung, -51.5% (active); in the test with 786-0 renal it was -53.8% (active); in the test with DU-145 prostate, -74.5% (active); in the test on SF-268 CNS, 5.33% (active); in the test on SF-539 CNS it was -34.1% (active). The growth is -20.4% (active) in the test on M14 melanoma; -35.8% (active) in the test with SNB-75 CNS; -3.27% (active) with PC-3 prostate; -49.6% (active) in the test on UACC-62 melanoma; -15.3% (active) in the test with SK-MEL-28 melanoma; -16.8% (active) in the test on ACHN renal. Further, the growth was -22% (active) with OVCAR-5 ovarian; 5.74% (active) with OVCAR-3 ovarian; -33.8% (active) with NCI/ADR-RES ovarian; -65.4% (active) with SW-620 colon; -39.3% (active) in the test with MCF7 breast; -24.4% (active) in the test on HCT-116 colon. Also, in the test with KM12 colon, the growth is -74% (active).

Take `CC1(C)N=C(N)N=C(N)N1c1ccc(OCCCCNC(=O)Nc2cccc(S(=O)(=O)F)c2)c(Cl)c1`: the growth in the test on NCI-H23 lung was 39.8%; in the test with NCI-H460 lung, 14.2%; with 786-0 renal, 35.8%; with DU-145 prostate, 37.1%; with MDA-MB-231 breast, 59.6%; in the test with SF-268 CNS, 44.4%. Besides, the growth was 40.1% in the test on SF-539 CNS; 40.4% with M14 melanoma; 74.8% in the test with SNB-75 CNS; 5.73% (active) in the test on PC-3 prostate; 22.8% with UACC-62 melanoma; 60.3% with SK-MEL-28 melanoma. The growth was 94.9% with ACHN renal; 32.5% with OVCAR-5 ovarian; 82.3% with OVCAR-3 ovarian; 110% with NCI/ADR-RES ovarian; 27.1% in the test with SW-620 colon; 15% in the test with MCF7 breast. Besides, the growth with HCT-116 colon is 16.4%; in the test with KM12 colon it was 41.7%.

For `CC1(C)N=C(N)N=C(N)N1c1ccc(OCCCCNC(=O)c2ccc(S(=O)(=O)F)cc2)c(Cl)c1`, the growth with NCI-H23 lung was 68.1%; in the test with NCI-H460 lung it was 19.8%; in the test on 786-0 renal, 40.9%; with DU-145 prostate it was 55%; in the test on MDA-MB-231 breast it was 105%; in the test on SF-268 CNS it was 40.7%. In addition, the growth with SF-539 CNS was 64.9%; in the test on M14 melanoma, 70.1%; in the test on SNB-75 CNS, 87.7%; in the test with PC-3 prostate, 23.4%; in the test with UACC-62 melanoma, 44.1%; in the test with SK-MEL-28 melanoma, 96%. Besides, the growth is 96.9% in the test with ACHN renal; 56.2% with OVCAR-5 ovarian; 119% in the test on OVCAR-3 ovarian; 109% in the test with NCI/ADR-RES ovarian; 35.1% in the test on SW-620 colon; 34.7% in the test on MCF7 breast. Further, the growth with HCT-116 colon is 25.6%; in the test with KM12 colon it was 66.5%.

As to `C=CCN1C(=O)C(CC)(CCC(C)C)C(=O)NC1=S` (centres undefined), the growth in the test with NCI-H23 lung was 105%; with NCI-H460 lung, 105%; in the test with 786-0 renal it was 97.7%; in the test on DU-145 prostate, 105%; in the test on MDA-MB-231 breast, 108%; with SF-268 CNS, 109%. For the same molecule, the growth in the test on SF-539 CNS was 111%; with M14 melanoma, 107%; with SNB-75 CNS, 96.8%; in the test with PC-3 prostate it was 91.7%; in the test on UACC-62 melanoma it was 92.2%; with SK-MEL-28 melanoma, 104%. The growth is 110% with ACHN renal; 112% in the test with OVCAR-5 ovarian; 113% in the test with OVCAR-3 ovarian; 106% in the test on NCI/ADR-RES ovarian; 104% in the test with SW-620 colon; 107% with MCF7 breast. The growth is 105% in the test with HCT-116 colon and 108% with KM12 colon.

For the molecule `FC(F)=C(F)c1ccccc1`, the growth is 103% in the test on NCI-H23 lung; 109% in the test on NCI-H460 lung; 101% with 786-0 renal; 108% in the test with DU-145 prostate; 115% in the test on MDA-MB-231 breast; 111% in the test on SF-268 CNS. Moreover, the growth in the test with SF-539 CNS was 103%; with M14 melanoma it was 96.7%; in the test with SNB-75 CNS, 88.8%; in the test on PC-3 prostate it was 104%; in the test with UACC-62 melanoma it was 107%; with SK-MEL-28 melanoma it was 102%. Moreover, the growth in the test with ACHN renal was 110%; in the test on OVCAR-5 ovarian it was 112%; with OVCAR-3 ovarian it was 114%; in the test on NCI/ADR-RES ovarian, 106%; in the test on SW-620 colon, 109%; in the test on MCF7 breast, 96.9%. Moreover, the growth with HCT-116 colon was 103%; in the test on KM12 colon, 102%.

For the molecule `Cc1cc(NC(=O)NCCOc2ccc(N3C(N)=NC(N)=NC3(C)C)cc2Cl)ccc1S(=O)(=O)F`, the growth was 40.2% in the test on NCI-H23 lung; 9.44% (active) in the test on NCI-H460 lung; 35.3% in the test with 786-0 renal; 34.4% in the test on DU-145 prostate; 58% in the test on MDA-MB-231 breast; 29% in the test on SF-268 CNS. Besides, the growth with SF-539 CNS was 33.6%; in the test with M14 melanoma it was 32.1%; in the test with SNB-75 CNS, 71.5%; with PC-3 prostate it was -2.88% (active); in the test on UACC-62 melanoma it was 22%; in the test on SK-MEL-28 melanoma, 51.8%. The growth in the test with ACHN renal is 94.2%; in the test with OVCAR-5 ovarian, 26.6%; with OVCAR-3 ovarian, 53.2%; with NCI/ADR-RES ovarian, 102%; with SW-620 colon, 23.4%; in the test with MCF7 breast, 4.3% (active). Besides, the growth was 13.9% in the test on HCT-116 colon and 20.1% in the test with KM12 colon.

`COC(=O)C1CC2c3ccccc3C1c1ccccc12` (centres undefined): the growth with NCI-H23 lung was 111%; with NCI-H460 lung, 104%; in the test with 786-0 renal it was 104%; in the test with DU-145 prostate it was 119%; with MDA-MB-231 breast, 122%; with SF-268 CNS, 107%. In addition, the growth is 101% in the test on SF-539 CNS; 107% in the test on M14 melanoma; 94.5% in the test with SNB-75 CNS; 66.4% in the test with PC-3 prostate; 103% in the test on UACC-62 melanoma; 109% in the test on SK-MEL-28 melanoma. Further, the growth with ACHN renal is 97.9%; in the test with OVCAR-5 ovarian, 104%; in the test on OVCAR-3 ovarian, 115%; in the test on NCI/ADR-RES ovarian, 105%; in the test with SW-620 colon, 106%; in the test on MCF7 breast it was 96.5%. Further, the growth with HCT-116 colon is 106%; in the test with KM12 colon, 113%.

The values above are taken from PubChem BioAssay (NCI).
